The text below walks through data of PubChem BioAssay (EPA / NIEHS).

Assay [1] deals with Androgen receptor (Homo sapiens) (UniProt P10275). Nature of the assay: ATG_AR_TRANS: Attagene TRANS-FACTORIAL HepG2 Assay for human Androgen Receptor (AR) (AID 2282973). The settings on record: HepG2 Attagene TRANS-FACTORIAL AR reporter transcription. The procedure, abridged:
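Transfected HepG2, 24 h treatment, chimeric NR-Gal4 driving GAL4-UAS reporters. mRNA induction by RT-PCR/capillary electrophoresis fluorescence; DMSO as negative control and baseline.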

For assay [2], the target named is human CYP4F12, CYP4F12 (gene 66002) (UniProt Q9HCS2). The assay is described as follows: NVS_ADME_hCYP4F12: NovaScreen (NVS) CYP450-related Enzyme Activity (ADME) Assay for human CYP4F12 (AID 2283111). The procedure, abridged: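 Cell-free fluorescence assay of recombinant human CYP4F12 activity on a specific substrate, read 0.5 h after dosing. Primary screen in duplicate at 10 uM, then concentration series for actives; loss of signal fitted against acetonitrile negative control.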

Assay [3] deals with human Fibroblast Growth Factor Receptor 1 (FGFR1), FGFR1 (gene 2260) (UniProt P11362). Nature of the assay: NVS_ENZ_hFGFR1: NovaScreen (NVS) Enzymatic Assay for human Fibroblast Growth Factor Receptor 1 (FGFR1) (AID 2283159).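 As to AC50: hits lower the signal so potencies describe inhibitors of the kinase.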 An outline of the steps:
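Cell-free recombinant kinase with fluorescent substrate, product separated by electrophoretic mobility shift; read 1 hour after dosing, loss of signal relative to DMSO. Initial screen in duplicate at 25 uM, actives followed in concentration series.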

The target in assay [4] is bovine Gamma-Aminobutyric Acid Type A Receptor BDZ, alpha 1 site (GABARa1), GABRA1 (gene 780973) (UniProt P08219). Nature of the assay: NVS_LGIC_bGABARa1: NovaScreen (NVS) Ligand-Gated Ion Channel Assay for bovine Gamma-Aminobutyric Acid Type A Receptor BDZ, alpha 1 site (GABARa1) (AID 2283321). The procedure, abridged: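 Radioligand competition binding on bovine cortical membranes, 0.75 h, filter-based scintillation counting. Primary single concentration 25 uM in duplicate; actives rerun in concentration-response to 50 uM max. Loss of signal fitted versus DMSO.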

In assay [5] the target is rat Gamma-Aminobutyric Acid Type A Receptor BDZ, alpha 6 site (GABARa6), Gabra6 (gene 29708) (UniProt P30191). The assay is described as follows: NVS_LGIC_rGABARa6: NovaScreen (NVS) Ligand-Gated Ion Channel Assay for rat Gamma-Aminobutyric Acid Type A Receptor BDZ, alpha 6 site (GABARa6) (AID 2283339). An outline of the steps: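 Rat cerebellar membranes; radioligand binding, filtration and scintillation counting, read 1 h after dosing. Single-concentration duplicate screen at 25 uM, then concentration-response up to 50 uM for actives; loss of signal fitted versus DMSO baseline.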
Sequence of rat Gamma-Aminobutyric Acid Type A Receptor BDZ, alpha 6 site (GABARa6), Gabra6 (gene 29708) (P30191 whole entry, looked up): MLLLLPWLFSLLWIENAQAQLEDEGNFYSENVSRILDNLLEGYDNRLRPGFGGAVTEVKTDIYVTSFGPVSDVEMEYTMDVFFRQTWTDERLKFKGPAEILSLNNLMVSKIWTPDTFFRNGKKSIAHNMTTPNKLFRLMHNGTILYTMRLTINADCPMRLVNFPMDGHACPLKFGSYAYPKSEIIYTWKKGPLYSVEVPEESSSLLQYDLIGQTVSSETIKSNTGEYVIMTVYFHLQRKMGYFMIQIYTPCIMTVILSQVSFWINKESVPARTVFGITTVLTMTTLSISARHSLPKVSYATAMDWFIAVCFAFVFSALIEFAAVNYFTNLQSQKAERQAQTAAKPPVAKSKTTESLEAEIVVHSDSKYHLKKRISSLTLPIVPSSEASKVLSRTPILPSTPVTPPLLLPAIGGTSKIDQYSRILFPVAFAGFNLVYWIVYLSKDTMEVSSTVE

Assay [6] addresses Cytochrome P450 2C18 (Homo sapiens) (UniProt P33260). Nature of the assay: NVS_ADME_hCYP2C18: NovaScreen (NVS) CYP450-related Enzyme Activity (ADME) Assay for human CYP2C18 (AID 2283103; active = hit-call score of the fitted dose curve at least 0.9, where 1 is the maximum; inactive = score below 0.9). The procedure, abridged: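 Cell-free recombinant human CYP2C18 with fluorogenic substrate; fluorescence intensity read 0.5 h after dosing. Single-point screen at 10 uM in duplicate, then concentration-response up to 20 uM; loss of signal fitted against acetonitrile baseline.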

In assay [7] the target is human CYP2C8, CYP2C8 (gene 1558) (UniProt P10632). The assay is described as follows: NVS_ADME_hCYP2C8: NovaScreen (NVS) CYP450-related Enzyme Activity (ADME) Assay for human CYP2C8 (AID 2283104; active = hit-call score of the fitted dose curve at least 0.9, where 1 is the maximum; inactive = score below 0.9). The procedure, abridged:
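Recombinant human CYP2C8 with fluorogenic substrate, 0.5 h, fluorescence intensity; signal loss fitted versus acetonitrile. Screened in duplicate at 10 uM, then actives run in concentration-response up to 20 uM.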

In another assay the test system is rat CYP2B1, gene 24300. Nature of the assay: NVS_ADME_rCYP2B1: NovaScreen (NVS) CYP450-related Enzyme Activity (ADME) Assay for rat CYP2B1 (AID 2283117). The procedure, abridged: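 Recombinant rat CYP2B1 with fluorogenic substrate, read at 0.75 h. Primary screen in duplicate at 10 uM; compounds meeting threshold (e.g., 30% inhibition) re-run in concentration-response up to 20 uM. Fitted against acetonitrile control.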

The target in assay [8] is rat CYP2C12, Cyp2c12 (gene 25011) (UniProt P11510). The assay is described as follows: NVS_ADME_rCYP2C12: NovaScreen (NVS) CYP450-related Enzyme Activity (ADME) Assay for rat CYP2C12 (AID 2283119). The procedure, abridged:
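Cell-free recombinant rat CYP2C12 activity read by fluorescence 0.5 h after dosing; loss of signal versus acetonitrile control. Primary screen in duplicate at 10 uM; actives then run in concentration-response format.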

Assay [9] addresses rat CYP2D1, Cyp2d1 (gene 266684) (UniProt P10633). Nature of the assay: NVS_ADME_rCYP2D1: NovaScreen (NVS) CYP450-related Enzyme Activity (ADME) Assay for rat CYP2D1 (AID 2283122). The procedure, abridged: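 Cell-free fluorescence enzyme-activity assay on extracted rat CYP2D1 protein, read 0.75 h after dosing. Primary screen in duplicate at 10 uM; qualifying chemicals then run in concentration-response to 20 uM max, loss-of-signal versus acetonitrile baseline.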

Assay [10] has as its target human Phosphatase and Tensin Homolog (PTEN), PTEN (gene 5728) (UniProt P60484). Nature of the assay: NVS_ENZ_hPTEN: NovaScreen (NVS) Enzymatic Assay for human Phosphatase and Tensin Homolog (PTEN) (AID 2283203). An outline of the steps:
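Cell-free recombinant human PTEN with fluorescent substrate; product separated by electrophoretic mobility shift and read by fluorescence 1 h after dosing. Primary screen in duplicate at 25 uM, actives followed in concentration series versus DMSO.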

In assay [11] the target is human Tyrosine Protein Kinase Receptor Tie-2 (Tie2), TEK (gene 7010) (UniProt Q02763). The assay is described as follows: NVS_ENZ_hTie2: NovaScreen (NVS) Enzymatic Assay for human Tyrosine Protein Kinase Receptor Tie-2 (Tie2) (AID 2283225). An outline of the steps:
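Recombinant human Tie2 kinase activity was read cell-free by fluorescence with electrophoretic mobility shift, 1 hour after dosing. The screen used 25 uM in duplicate, then concentration-response up to 50 uM. Signal loss was scored against DMSO.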

The target of assay [12] is rat Adenylate Cyclase, Forskolin Stimulated, Adcy5 (gene 64532) (UniProt Q04400). Nature of the assay: NVS_ENZ_rACFSKBinding: NovaScreen (NVS) Enzymatic Assay for rat Adenylate Cyclase, Forskolin Stimulated (AID 2283232). An outline of the steps: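 Rat forebrain membrane preparation, cell-free, read 1 h after dosing by filter-based scintillation counting. Primary screen in duplicate at 25 uM; actives (e.g. ≥30% inhibition) rerun in concentration-response up to 50 uM; fit versus DMSO.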

The target in assay [13] is human AMP-activated Protein Kinase, alpha 1 (AMPKa1), PRKAA1 (gene 5562) (UniProt Q13131). The assay is described as follows: NVS_ENZ_hAMPKa1: NovaScreen (NVS) Enzymatic Assay for human AMP-activated Protein Kinase, alpha 1 (AMPKa1) (AID 2283130). An outline of the steps: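 Recombinant human AMPKα1 activity was measured cell-free by fluorescent substrate conversion with electrophoretic mobility-shift separation, 1 h after dosing. Duplicate single-point screening was at 25 uM; actives (≥30% inhibition) were retested in concentration-response up to 50 uM.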

The target of assay [14] is rat Monoamine Oxidase, MAO-B, Central (MAOBC), Maob (gene 25750) (UniProt P19643). Nature of the assay: NVS_ENZ_rMAOBC: NovaScreen (NVS) Enzymatic Assay for rat Monoamine Oxidase, MAO-B, Central (MAOBC) (AID 2283238). An outline of the steps:
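Rat brain tissue extract served as the cell-free MAO-B source; enzyme activity was read by scintillation counting 1.17 hours after compound addition. Loss of signal versus DMSO baseline was fitted; primary single-concentration screen at 25 uM, follow-up concentration-response up to 50 uM.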

Assay [15] concerns the target Bile acid receptor (Homo sapiens) (UniProt Q96RI1). The assay is described as follows: NVS_NR_hFXR_Agonist: NovaScreen (NVS) Nuclear Receptor Binding Assay for human Farnesoid X Receptor Agonism (FXR) (AID 2283347). The procedure, abridged:
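Cell-free TR-FRET binding assay with extracted human FXR protein, agonist format, read 1 h after dosing. Primary screen at 25 uM single concentration in duplicate, actives retested in concentration series; gain of signal versus DMSO.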

The target in assay [16] is Norway rat Vesicular Monoamine Transporter (VMAT2), neurotransmitter transporter, Slc18a2 (gene 25549) (UniProt Q01827). Nature of the assay: NVS_TR_rVMAT2: NovaScreen (NVS) Transporter Assay for Norway rat Vesicular Monoamine Transporter (VMAT2), neurotransmitter transporter (AID 2283376).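 Also: actives lower the bound radioligand signal below the DMSO level.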 An outline of the steps: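 Rat forebrain tissue preparation used in a cell-free radioligand binding format; displacement read by filter-based scintillation counting 1 hour after dosing. Primary screen in duplicate at 25 uM, actives then run in concentration series; loss of signal versus DMSO baseline.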

Assay [17] can be described thus: ATG_M_32_XSP2: Attagene TRANS-FACTORIAL Multi-Species (XSP2) HepG2 Assay for M19 Transcription Factor (Internal Marker) (AID 2283826). An outline of the steps: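 Total RNA is taken from compound-treated HepG2 cells after 24 h and reverse-transcribed; reporter cDNA is PCR-amplified, end-labelled with 6-FAM, digested with HpaI for 2h at 37 C and sized by capillary electrophoresis. Activity is fitted in the positive direction against DMSO.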

Assay [18] concerns rat Monoamine Oxidase, MAO-A, Central (MAOAC), gene 29253. Nature of the assay: NVS_ENZ_rMAOAC: NovaScreen (NVS) Enzymatic Assay for rat Monoamine Oxidase, MAO-A, Central (MAOAC) (AID 2283243).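 Also: potency refers to inhibition seen as signal drop below DMSO baseline.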 An outline of the steps: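 Steps: rat brain protein extract dosed with test chemical (25 uM, duplicate, primary); incubated 1.5 h; radiolabelled product separated from substrate and counted. Signal loss versus DMSO scored as inhibition.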

Several values for one entry are separate records, joined by “and”; a condition that tells them apart may be missing. Equal values may be shown once. Inconclusive results are not listed. The source holds several records for some structures; these can differ, active in one and inactive in another. Activity calls are given as the source filed them. The calls were made as follows, unless noted: active = hit-call score of the fitted dose curve at least 0.9, where 1 is the maximum; inconclusive = response in the unintended direction; inactive = score below 0.9.

Sequence of human Fibroblast Growth Factor Receptor 1 (FGFR1), FGFR1 (gene 2260) (P11362 whole entry, looked up): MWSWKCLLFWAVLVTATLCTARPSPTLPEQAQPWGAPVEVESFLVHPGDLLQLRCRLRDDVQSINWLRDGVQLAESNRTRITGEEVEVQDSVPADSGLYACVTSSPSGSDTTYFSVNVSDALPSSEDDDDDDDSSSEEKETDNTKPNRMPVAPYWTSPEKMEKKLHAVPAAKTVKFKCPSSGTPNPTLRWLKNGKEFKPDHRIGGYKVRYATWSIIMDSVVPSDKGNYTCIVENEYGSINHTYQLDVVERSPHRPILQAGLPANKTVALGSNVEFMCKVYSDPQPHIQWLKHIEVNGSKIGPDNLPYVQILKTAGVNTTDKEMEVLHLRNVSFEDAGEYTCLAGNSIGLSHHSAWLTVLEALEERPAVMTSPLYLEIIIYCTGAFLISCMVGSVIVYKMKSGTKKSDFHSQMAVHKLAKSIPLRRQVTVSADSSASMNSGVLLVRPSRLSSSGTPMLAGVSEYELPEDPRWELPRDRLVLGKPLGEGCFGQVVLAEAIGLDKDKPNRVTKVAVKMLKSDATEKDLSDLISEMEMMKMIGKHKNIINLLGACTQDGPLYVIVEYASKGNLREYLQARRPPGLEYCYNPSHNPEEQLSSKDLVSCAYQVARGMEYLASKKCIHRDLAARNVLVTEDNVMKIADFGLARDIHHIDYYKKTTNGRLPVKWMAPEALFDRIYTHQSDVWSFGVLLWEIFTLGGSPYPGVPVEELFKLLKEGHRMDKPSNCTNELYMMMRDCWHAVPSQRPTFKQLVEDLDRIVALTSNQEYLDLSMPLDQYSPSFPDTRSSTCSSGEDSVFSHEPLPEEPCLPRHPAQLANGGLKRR
Sequence of rat Monoamine Oxidase, MAO-B, Central (MAOBC), Maob (gene 25750) (P19643 whole entry, looked up): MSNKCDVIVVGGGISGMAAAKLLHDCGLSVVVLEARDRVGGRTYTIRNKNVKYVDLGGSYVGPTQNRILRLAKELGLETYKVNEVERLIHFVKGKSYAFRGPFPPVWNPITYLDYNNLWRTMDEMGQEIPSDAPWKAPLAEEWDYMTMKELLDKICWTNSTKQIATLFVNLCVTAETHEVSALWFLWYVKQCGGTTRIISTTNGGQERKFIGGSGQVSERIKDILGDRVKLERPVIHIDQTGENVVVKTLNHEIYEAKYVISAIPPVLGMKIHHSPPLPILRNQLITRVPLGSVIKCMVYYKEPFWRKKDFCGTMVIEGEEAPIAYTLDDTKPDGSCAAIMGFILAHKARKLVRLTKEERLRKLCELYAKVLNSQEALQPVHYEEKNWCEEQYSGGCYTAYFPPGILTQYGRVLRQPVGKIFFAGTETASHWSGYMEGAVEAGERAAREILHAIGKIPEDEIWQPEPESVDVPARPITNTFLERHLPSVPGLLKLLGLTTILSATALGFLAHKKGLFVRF
Sequence of Androgen receptor (Homo sapiens) (P10275 whole entry, looked up, the tested form may be a part): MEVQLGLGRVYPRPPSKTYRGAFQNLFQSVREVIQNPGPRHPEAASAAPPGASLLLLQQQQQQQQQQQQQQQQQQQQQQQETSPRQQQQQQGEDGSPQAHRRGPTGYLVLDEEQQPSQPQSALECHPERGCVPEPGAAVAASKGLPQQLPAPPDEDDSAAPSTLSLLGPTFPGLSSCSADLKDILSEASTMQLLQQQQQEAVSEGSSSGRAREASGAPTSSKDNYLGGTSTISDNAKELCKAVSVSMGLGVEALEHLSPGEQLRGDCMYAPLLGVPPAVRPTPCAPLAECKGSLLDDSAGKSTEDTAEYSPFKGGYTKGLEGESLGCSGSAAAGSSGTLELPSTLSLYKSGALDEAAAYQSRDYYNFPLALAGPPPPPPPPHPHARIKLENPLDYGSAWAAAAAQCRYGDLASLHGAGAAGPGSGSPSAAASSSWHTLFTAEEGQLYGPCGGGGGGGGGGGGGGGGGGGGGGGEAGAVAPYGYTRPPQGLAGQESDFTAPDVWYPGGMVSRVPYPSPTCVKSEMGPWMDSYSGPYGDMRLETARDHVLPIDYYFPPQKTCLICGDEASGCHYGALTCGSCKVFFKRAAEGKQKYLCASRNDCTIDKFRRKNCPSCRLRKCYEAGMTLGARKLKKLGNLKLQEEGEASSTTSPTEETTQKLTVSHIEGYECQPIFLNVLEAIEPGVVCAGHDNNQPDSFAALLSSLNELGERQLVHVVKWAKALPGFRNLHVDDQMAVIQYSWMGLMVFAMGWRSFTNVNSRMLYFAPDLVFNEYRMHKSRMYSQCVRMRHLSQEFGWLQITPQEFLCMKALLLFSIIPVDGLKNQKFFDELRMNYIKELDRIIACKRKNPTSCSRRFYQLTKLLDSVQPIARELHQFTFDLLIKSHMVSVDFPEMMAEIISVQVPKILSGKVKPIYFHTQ
Sequence of Cytochrome P450 2C18 (Homo sapiens) (P33260 whole entry, looked up): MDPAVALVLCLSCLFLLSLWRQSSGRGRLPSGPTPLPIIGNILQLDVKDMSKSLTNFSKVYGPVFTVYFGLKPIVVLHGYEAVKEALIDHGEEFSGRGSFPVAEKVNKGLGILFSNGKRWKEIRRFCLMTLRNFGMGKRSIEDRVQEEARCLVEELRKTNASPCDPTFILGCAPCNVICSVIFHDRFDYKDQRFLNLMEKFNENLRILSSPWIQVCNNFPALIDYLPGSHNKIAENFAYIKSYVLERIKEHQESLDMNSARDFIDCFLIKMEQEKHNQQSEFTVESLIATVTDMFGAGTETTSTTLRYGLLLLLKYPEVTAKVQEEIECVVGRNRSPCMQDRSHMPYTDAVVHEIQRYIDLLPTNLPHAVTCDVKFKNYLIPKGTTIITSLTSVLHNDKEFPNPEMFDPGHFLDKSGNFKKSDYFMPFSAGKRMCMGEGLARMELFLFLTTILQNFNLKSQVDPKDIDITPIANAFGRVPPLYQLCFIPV
Sequence of human Tyrosine Protein Kinase Receptor Tie-2 (Tie2), TEK (gene 7010) (Q02763 whole entry, looked up): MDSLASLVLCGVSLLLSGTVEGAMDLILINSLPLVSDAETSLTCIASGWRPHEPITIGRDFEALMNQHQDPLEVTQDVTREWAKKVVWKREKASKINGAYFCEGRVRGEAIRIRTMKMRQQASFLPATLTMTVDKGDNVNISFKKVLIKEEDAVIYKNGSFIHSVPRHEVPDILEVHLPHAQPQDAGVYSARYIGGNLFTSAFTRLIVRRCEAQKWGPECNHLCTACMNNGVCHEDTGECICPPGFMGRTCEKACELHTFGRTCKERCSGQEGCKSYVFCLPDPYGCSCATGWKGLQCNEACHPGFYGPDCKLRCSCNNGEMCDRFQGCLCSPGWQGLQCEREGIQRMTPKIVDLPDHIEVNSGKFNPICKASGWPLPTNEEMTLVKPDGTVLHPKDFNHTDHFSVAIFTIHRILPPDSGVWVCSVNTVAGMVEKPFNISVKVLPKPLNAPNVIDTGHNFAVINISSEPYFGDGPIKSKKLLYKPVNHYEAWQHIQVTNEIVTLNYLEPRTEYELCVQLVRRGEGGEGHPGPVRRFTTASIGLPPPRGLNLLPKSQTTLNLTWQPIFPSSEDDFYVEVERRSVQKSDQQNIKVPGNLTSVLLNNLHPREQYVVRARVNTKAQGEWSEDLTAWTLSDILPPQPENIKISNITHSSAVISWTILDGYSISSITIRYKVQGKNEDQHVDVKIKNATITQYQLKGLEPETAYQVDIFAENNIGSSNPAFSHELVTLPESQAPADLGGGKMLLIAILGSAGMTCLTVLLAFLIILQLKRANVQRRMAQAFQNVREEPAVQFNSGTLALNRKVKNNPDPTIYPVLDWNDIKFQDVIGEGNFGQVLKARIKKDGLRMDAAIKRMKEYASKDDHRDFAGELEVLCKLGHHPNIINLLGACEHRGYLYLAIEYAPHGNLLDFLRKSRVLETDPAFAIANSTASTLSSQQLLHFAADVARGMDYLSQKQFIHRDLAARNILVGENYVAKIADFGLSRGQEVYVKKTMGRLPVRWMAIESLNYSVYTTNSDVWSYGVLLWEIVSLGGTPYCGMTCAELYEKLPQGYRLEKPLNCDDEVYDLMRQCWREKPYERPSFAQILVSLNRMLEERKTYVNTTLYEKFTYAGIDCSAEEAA
Sequence of Bile acid receptor (Homo sapiens) (Q96RI1 whole entry, looked up): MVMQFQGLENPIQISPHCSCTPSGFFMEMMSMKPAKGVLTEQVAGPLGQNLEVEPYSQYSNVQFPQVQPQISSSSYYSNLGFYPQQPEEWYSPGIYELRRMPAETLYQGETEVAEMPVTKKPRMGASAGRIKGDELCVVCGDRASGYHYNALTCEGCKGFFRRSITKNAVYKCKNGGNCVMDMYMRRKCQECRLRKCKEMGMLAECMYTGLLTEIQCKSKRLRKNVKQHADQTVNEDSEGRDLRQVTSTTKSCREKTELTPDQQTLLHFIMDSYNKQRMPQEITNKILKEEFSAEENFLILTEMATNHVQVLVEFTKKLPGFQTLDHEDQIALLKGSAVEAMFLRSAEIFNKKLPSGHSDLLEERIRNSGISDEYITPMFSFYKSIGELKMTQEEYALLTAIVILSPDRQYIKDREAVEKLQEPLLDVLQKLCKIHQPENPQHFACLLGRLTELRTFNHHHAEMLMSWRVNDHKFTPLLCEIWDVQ

A word on the AC50: it is the concentration at which the activity in the assay is half-maximal. Turning to `CCCCCCCCCC(=O)O`, the outcome in [1], in assay [3] and in assay [5] was inactive. Moreover, the concentration at half-maximal activity (AC50) in assay [2] is 2.83 µM (active); in assay [4], 19.7 µM (active).
Consider `N#CSCSc1nc2ccccc2s1`, for which the outcome in assay [1], in assay [10] and in assay [11] was inactive. Also, the AC50 in assay [6] was 2.72 µM (active); in [7], 4.46 µM (active); with rat CYP2B1, gene 24300, 3.96 µM (active); in [8], 5.12 µM (active); in [9], 0.926 µM (active); in assay [12], 25 µM (active).
Regarding `CCN(CC)CCOc1ccc(C(=C(Cl)c2ccccc2)c2ccccc2)cc1`, the outcome in assay [1] is “inactive”; with rat CYP2B1, gene 24300 it was “inactive”; in assay [15], “inactive”; in assay [17] it was “inactive”. Also, the AC50 in [6] is 11.4 µM (active) and 4.62 µM (active); in the assay with rat CYP2B1, gene 24300, 7.35 µM (active) and 7.71 µM (active); in [13], 26.5 µM (active); in assay [3], 27.1 µM (active); in [14], 12.4 µM (active) [middle of 4 runs]; in assay [16], 5.01 µM (active).
With `NC(=NCCCCCCN=C(N)/N=C(\N)Nc1ccc(Cl)cc1)/N=C(\N)Nc1ccc(Cl)cc1`, the outcome in [1] and in [11] was inactive. Also, the concentration at half-maximal activity (AC50) in the assay on rat CYP2B1, gene 24300 is 5.93 µM (active); in assay [3], 11.8 µM (active); in assay [18], 20.5 µM (active).
